Structures can show the parent of a compound that is named as a salt. ± gives the standard deviation of the averaged measurements.

The test system of the assay is Toxoplasma gondii RH (in HFF). Kind of assay: parasite growth relative to the screen mean (all compounds = 100%); higher = less inhibition of parasite growth. The following applies: 5 µM; 72 h; oxygen 21 %. Summed up: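 RH β-Gal–GFP Toxoplasma at MOI 1:5 was used to infect confluent human foreskin fibroblasts in 96-well plates within 2 h of pin-transferring compounds to 5 µM final. After 72 h at 21% O2, parasite number was determined by CPRG β-Gal assay against standard curves on the same plate. Growth is relative to the screen mean and averaged over two screens, with all compounds = 100%.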
Turning to `O=C(Nc1ccc([N+](=O)[O-])cc1O)Nc1ccccc1Br`, the parasite growth came to 107 ± 21%. The result for `NCCc1c[nH]cn1` [Histamine dihydrochloride] reads 80.2 ± 36%; that for `C[C@@H](CN1CCC(n2c(=O)[nH]c3cc(Cl)ccc32)CC1)NC(=O)c1ccc2ccccc2c1`, 5.93 ± 2.3%. `COc1cc(-c2ccc(=O)[nH]n2)ccc1OC(F)F` [Zardaverine] had a parasite growth of 103 ± 8.7%. The result for `CC(C)NCC(O)c1ccc(O)c(O)c1` (stereo unspecified) [Isoproterenol hydrochloride] reads 172 ± 14%; that for `Oc1ccc(/C=C/c2cc(O)cc(O)c2)cc1` [Resveratrol], 112 ± 56%; that for `CCN(CC)CCOC(=O)c1cc(Cl)c(N)cc1OC` [SDZ 205-557 hydrochloride], 105 ± 6.7%.

As to `c1ccc2cc(C3=NCCN3)ncc2c1` [BU 226 hydrochloride], the parasite growth came to 126 ± 3.6%. As for `OC1CCC(Nc2nc(-c3ccccc3)nc3[nH]ccc23)CC1` (stereo unspecified), the parasite growth stood at 116 ± 3%. As for `CCCCCCCC/C=C\CCCCCCCC(=O)NCc1ccc(O)c(OC)c1` [Olvanil], the figure is 155 ± 38%. The result for `CCC1(c2ccccc2)C(=O)NCNC1=O` [Primidone] reads 113 ± 18%; that for `COc1ccc2c(c1)c(CC(=O)N1CCOCC1)c(C)n2C(=O)c1ccc(Cl)cc1`, 133 ± 23%; that for `CN1CCN2c3ccccc3Cc3ccccc3C2C1` (stereo unspecified) [Mianserin hydrochloride], 154 ± 39%. As for `O=C(NCCNCC(O)COc1ccc(O)cc1)N1CCOCC1` (stereo unspecified) [Xamoterol hemifumarate], the figure is 117 ± 12%; as for `CCCN(CC1CC1)c1nc(C)nc(Nc2c(Cl)cc(Cl)cc2Cl)c1Cl`, 116 ± 14%.

Regarding `CC(=N)NCc1cccc(CN)c1` [1400W dihydrochloride], the parasite growth was 74 ± 48%.

The values above are taken from the supplement of paper PMC4894684.
